BoNT F protease = BoNT/F light chain protease inhibitors, primary screen, biochemical, flow cytometry, MLPCN library; Botulinum neurotoxin type F light chain protease (Clostridium botulinum); Multiplex microsphere protease cleavage assay; inhibition, % at 10 µM; actives 0.22% (n = 360,000); AID 588497, 2011; in the data active = inhibition above about 35%, passing the limit was not always enough; inconclusive = no clear call, values can overlap the other calls; note: plate controls were buffer without enzyme for full effect and enzyme alone for no effect
Anthrax LF inh2 = Bacillus anthracis LF protease inhibitors, primary screen, biochemical, multiplex microsphere, MLPCN library; multiplex microsphere protease cleavage assay; AID 588501, 2011; actives 0.12% (n = 360,000); Lethal factor (Bacillus anthracis), P15917; inhibition, % at 10 µM; note: plate controls were buffer without enzyme for full effect and enzyme alone for no effect
Target sequence (P15917 whole entry, looked up): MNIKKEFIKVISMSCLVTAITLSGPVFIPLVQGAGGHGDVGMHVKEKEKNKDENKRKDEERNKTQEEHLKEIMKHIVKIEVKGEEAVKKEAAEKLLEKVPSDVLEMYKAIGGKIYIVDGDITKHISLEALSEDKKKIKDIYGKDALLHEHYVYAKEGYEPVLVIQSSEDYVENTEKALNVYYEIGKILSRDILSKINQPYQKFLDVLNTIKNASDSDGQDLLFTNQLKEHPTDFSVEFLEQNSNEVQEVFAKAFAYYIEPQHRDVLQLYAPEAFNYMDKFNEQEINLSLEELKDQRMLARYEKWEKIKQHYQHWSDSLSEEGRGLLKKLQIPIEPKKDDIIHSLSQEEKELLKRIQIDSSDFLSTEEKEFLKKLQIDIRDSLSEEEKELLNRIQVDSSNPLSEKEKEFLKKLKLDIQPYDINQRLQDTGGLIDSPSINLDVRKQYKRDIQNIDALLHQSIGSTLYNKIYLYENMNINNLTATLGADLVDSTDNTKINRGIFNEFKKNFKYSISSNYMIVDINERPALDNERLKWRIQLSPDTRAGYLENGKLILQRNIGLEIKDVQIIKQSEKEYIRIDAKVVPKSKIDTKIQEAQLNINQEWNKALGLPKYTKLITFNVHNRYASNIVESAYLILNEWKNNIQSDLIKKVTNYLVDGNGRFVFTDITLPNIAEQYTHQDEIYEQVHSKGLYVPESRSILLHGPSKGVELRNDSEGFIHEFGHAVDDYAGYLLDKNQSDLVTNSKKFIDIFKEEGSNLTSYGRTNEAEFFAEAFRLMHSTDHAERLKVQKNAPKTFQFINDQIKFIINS
BoNT-A LC inh2 = BoNT/A light chain protease inhibitors, primary screen, biochemical, flow cytometry, MLPCN library; multiplex microsphere protease substrate cleavage; inhibition, % at 10 µM; actives 0.17% (n = 360,000); AID 588499, 2011; note: plate controls were buffer without enzyme for full effect and enzyme alone for no effect
DUSP3 inh = VHR1 phosphatase inhibitors, primary screen, biochemical, absorbance, uHTS. recombinant VHR phosphatase, pNPP absorbance. inhibition, % at 13.3 µM. actives 0.52% (n = 290,000); in the data active = inhibition above about 50%
3CLpro inhibitor = SARS-CoV 3CLpro protease inhibitors, primary screen, biochemical, quenched FRET; AID 1706, 2009; inhibition, % at 6 µM; Replicase polyprotein 1ab (Severe acute respiratory syndrome coronavirus), P0C6X7; recombinant SARS-CoV 3CLpro, quenched FRET peptide cleavage; actives 0.14% (n = 290,000); in the data active = inhibition above about 12%
Bead autofluor = compound fluorescence in toxin protease inhibitor counterscreen; compound autofluorescence counterscreen, microsphere flow cytometry; hits give high values; fluorescence intensity (test concentration not listed); actives 3.1% (n = 360,000); in the data active = fluorescence intensity above about 16000; inconclusive = no clear call, values can overlap the other calls
* = called active by the depositor; ? = inconclusive; nt = no result shown. Compounds with a hit are over-represented: about 3.9% of the library has one in this group of screens. Cut-off read from the data, not from the text of the source, unless noted: active = inhibition above about 30%; inconclusive = no clear call, values can overlap the other calls; inactive = below that.

SMILES	BoNT F protease	Anthrax LF inh2	BoNT-A LC inh2	DUSP3 inh	3CLpro inhibitor	Bead autofluor
COc1ccc(-c2csc(N(CC3CCCO3)C(=O)c3cccs3)n2)cc1 (stereo not drawn)	-4	-2	?	36	-1	22735*
COCCCN1CN(S(=O)(=O)c2ccc(C)cc2C)c2nc3ccccc3nc21	0	-2	-1	17	9	4713
Cc1ccc(Nc2nc(N)c([N+](=O)[O-])c(NCc3ccco3)n2)cc1C	-13	-4	-2	3	4	9582
CCOC(=O)C1CCN(Cc2ccc(F)c(F)c2)CC1	10	3	2	29	-1	9144
COc1cc(CNC2CCCCCCC2)c(Br)cc1OCCO	-2	-4	-4	13	-1	3889
O=C(OCc1ccccc1Cl)c1ccccc1C(=O)c1ccccc1	0	-4	1	15	-4	22408*
CCCC(=O)Nc1ccc(Oc2ccc(NC(=O)CCC)cc2)cc1	-2	0	?	22	1	19816*
COc1ccc(CN2CCN(S(=O)(=O)c3ccc(F)cc3)CC2)c(OC)c1OC	4	-4	1	17	1	21826*
C=C1[C@H]2O[C@H]2[C@@H](OC(C)=O)[C@@]2(C)[C@@H](OC(C)=O)C[C@@H](OC(C)=O)[C@@](C)(O)[C@@H]2[C@@H](OC(C)=O)[C@@]2(O)[C@@H](C)C(=O)O[C@H]2[C@H]1Cl	0	0	0	nt	nt	3772
CCN(CC(=O)NCc1ccc(Cl)cc1)S(=O)(=O)c1ccc(NC(C)=O)cc1	7	-4	0	17	1	4430
CCC(C)C(=O)Nc1ccc(S(=O)(=O)N2CCCC2)cc1 (stereo not drawn)	15	15	-1	-14	-1	3832
COc1ccc(-c2c(C)n([O-])c3c([n+]2=O)CCCC3)cc1	-1	3	-1	52*	-1	6235
N#CC1=C2SCN(Cc3ccco3)CN2C(=O)CC1c1ccc(Cl)cc1 (stereo not drawn)	2	1	3	22	4	22500*
COc1cccc(C2=NO[C@@H]3C(=O)N(c4ccc5c(c4)OCCO5)C(=O)[C@H]23)c1OC	6	0	4	2	5	20829*
CN(C)S(=O)(=O)c1ccc(C(=O)NCCOc2ccccc2)cc1	2	-1	0	6	1	3917
O=C(Nc1ccn(Cc2c(F)c(F)cc(F)c2F)n1)c1ccc(COc2cc(Cl)ccc2Cl)o1	4	-2	3	24	3	22103*
O=C(NNC(=O)c1ccco1)c1cccc([N+](=O)[O-])c1	38*	2	-1	24	-2	4513
O=C(CCc1ccccc1)Nc1cccnc1Cl	66*	?	5	10	-2	3754
COc1ccccc1N1CCN(C(=O)CCC(=O)O)CC1	-8	-1	-1	-6	4	5048
Cc1nc2ccccc2n1CCc1nc2c3ccccc3nc(=S)n2[nH]1	-4	0	?	2	-3	23484*
COc1cc(-c2coc3c(C(=O)NCc4ccc(C(F)(F)F)cc4)cccc23)ccc1O	-14	-12	-1	nt	nt	3649
CC(NC(=S)Nc1ccccc1C(F)(F)F)C1CC2CCC1C2 (stereo not drawn)	-6	-10	0	15	1	3115
Cc1cc(OC(=O)N2CCOCC2)cc(C)c1Cl	-1	1	-1	7	5	2857
COc1ccc(OC)cc1	-8	0	0	nt	nt	4093
COc1ccccc1C(=O)Nc1ccc2c(c1)n(C)c(=O)n2C	?	6	1	-4	-3	4076
SMILES	BoNT F protease	Anthrax LF inh2	BoNT-A LC inh2	DUSP3 inh	3CLpro inhibitor	Bead autofluor
CN(C)c1ccc(NC(=O)COC(=O)Cn2nnc3ccccc32)cc1	-10	-1	-1	8	4	1951
COc1ccc(C2=NOC(C(=O)NCc3ccco3)C2)cc1 (stereo not drawn)	9	-14	8	-37	4	20757*
Cc1ccccc1NC(=S)Nc1ccccn1	37*	-13	-2	12	-1	9236
CC1OC2CC(=O)OC2C2=C1C(=O)c1c(O)cccc1C2=O (stereo not drawn)	1	-13	-1	nt	nt	5201
O=C(NCN1CCN(c2ccccc2F)CC1)c1ccccc1	-2	0	-1	10	-4	23676*
CC1Oc2ccccc2N(CC(=O)NC2CC2)C1=O (stereo not drawn)	-2	-4	1	7	-3	3023
COc1ccc(-n2c(SCC(N)=O)nnc2-c2ccco2)cc1	?	-14	-3	0	0	4762
O=C(NC1CCCC1)C1C2C=CC(C2)C1C(=O)N1CCOCC1 (stereo not drawn)	3	-2	?	42	-1	21400*
CCOc1ccccc1C(=O)NC(C(=O)OCC(=O)NNC(=O)c1cccs1)C(C)C (stereo not drawn)	2	-5	0	nt	nt	3798
O=C(O)C1C2C=CC(O2)C1C(=O)Nc1ccc(S(=O)(=O)N2CCc3ccccc32)cc1 (stereo not drawn)	-4	0	0	-11	1	10413
CCNC(=O)C1CCCN(C(=O)c2ccc(F)c(Cl)c2)CC1 (stereo not drawn)	2	-7	-1	nt	nt	3908
FC(F)(F)c1cnc(Sc2nc3nccc(-c4ccc(Cl)cc4)n3n2)c(Cl)c1	-2	0	0	7	7	20640*
CCOC(=O)C1CCCN(C(=O)c2ccc(OC)cc2)CC1 (stereo not drawn)	-6	-4	0	nt	nt	3909
C[C@@H](NC(=O)[C@@H]1Cc2ccccc2CN1C(=O)OC(C)(C)C)C(=O)NCc1ccco1	7	-4	-1	-14	2	4447
O=C(c1sc2ccccc2c1Cl)N(Cc1ccccc1)C1CCS(=O)(=O)C1 (stereo not drawn)	nt	nt	nt	13	9	nt
O=C(Nc1nnc(-c2ccccc2Cl)o1)c1nc2ccccc2s1	-4	-14	-1	53*	0	4358
CCOc1ccccc1-c1nn2c(Cc3ccccc3)nnc2s1	-17	-3	-14	29	-4	19404*
Cc1sc2nc(CN3CCOCC3)nc(NS(=O)(=O)c3cc(Cl)ccc3Cl)c2c1C	0	-3	0	nt	nt	3770
